Assay outcomes as filed in PubChem BioAssay.
PD-1 reverse act – activators reversing PD-1 mediated T-cell inhibition; primary human CD4 T cells, PD-L1 beads, CellTiter-Glo 96 h; activation, % (concentration not given with the values); 29,000 tested, under 10 active; AID 2316; call rule not given here;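 also: 0% = median vehicle wells and 100% = positive control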
STK33 kin inh – human STK33 kinase inhibition | Q9BYT3 | ADP-Glo luminescence, MBP substrate | inhibition, % at 12.5 µM | hit rate 0.44% among 27,000 | AID 2322; in the data active = inhibition above about 20%
Target sequence (Q9BYT3 whole entry, looked up): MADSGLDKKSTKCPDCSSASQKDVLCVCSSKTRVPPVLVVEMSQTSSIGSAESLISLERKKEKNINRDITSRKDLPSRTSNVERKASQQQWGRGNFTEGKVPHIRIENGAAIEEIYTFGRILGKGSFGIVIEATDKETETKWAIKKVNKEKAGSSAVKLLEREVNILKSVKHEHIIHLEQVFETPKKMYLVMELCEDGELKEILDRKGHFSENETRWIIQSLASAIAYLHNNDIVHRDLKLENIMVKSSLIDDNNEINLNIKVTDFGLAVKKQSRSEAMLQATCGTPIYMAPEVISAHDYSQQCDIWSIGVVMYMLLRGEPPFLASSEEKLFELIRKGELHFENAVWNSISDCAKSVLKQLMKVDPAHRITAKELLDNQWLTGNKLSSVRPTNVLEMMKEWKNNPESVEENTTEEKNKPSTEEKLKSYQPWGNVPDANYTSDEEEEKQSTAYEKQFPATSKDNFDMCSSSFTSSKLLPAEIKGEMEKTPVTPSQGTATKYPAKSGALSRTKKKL
NOMO-1 viab – STK33 inhibitor candidate reducing NOMO-1 cell viability; NOMO-1 AML viability, CellTiter-Glo luminescence, 72 h; inhibition, % (no concentration beside the values); hit rate 7.5% among 37,000; AID 2330; in the data active = inhibition above about 80%
* hit, by the source's call; nt = not tested or not shown. The sample as a whole holds a higher share of hits than the screen did.

SMILES | PD-1 reverse act | STK33 kin inh | NOMO-1 viab
O=C(Oc1cc(=O)oc2c1c(=O)n1c3c(cccc23)CC1)c1ccccc1 | -1.1 | nt | 139.9*
COC(=O)C[C@H]1C(C)(C)C(=O)[C@@H]2C[C@@]3(O)C4=CC(=O)O[C@@H](c5ccoc5)[C@]4(C)CCC3[C@@]1(C)C2=O (stereo not given in full) | nt | 0.7 | 104.2*
C[C@@H]1CN([C@H](C)CO)C(=O)c2cccc(NC(=O)C3CCCCC3)c2O[C@@H]1CN(C)Cc1ccc(C(F)(F)F)cc1 | -1.8 | nt | 47.0
Cc1ccc(S(=O)(=O)Nc2ccc3c(c2)CC(=O)N([C@@H](C)CO)C[C@H](C)[C@@H](CN(C)Cc2ccc(C(F)(F)F)cc2)O3)cc1 | -0.5 | 6.4 | 98.1*
C[C@@H]1CN([C@H](C)CO)C(=O)c2cc(NS(=O)(=O)c3ccc(Cl)cc3)ccc2O[C@H]1CN(C)Cc1ccc(C(=O)Nc2ccccc2N)cc1 | -0.8 | nt | 43.9
C[C@@H]1CN([C@H](C)CO)C(=O)c2cccc(NS(C)(=O)=O)c2O[C@@H]1CN(C)Cc1ccncc1 | 2.4 | nt | -21.9
C[C@H](CO)N1C[C@H](C)[C@@H](CN(C)C(=O)Nc2ccc(C(F)(F)F)cc2)Oc2ccc(NC(=O)CCCCCC(=O)Nc3ccccc3N)cc2C1=O | 0.5 | nt | -2.7
CCCCCCCCCC/C=C\CCCCCCCc1cccc(O)c1C(=O)O | -7.0 | -12.9 | 119.2*
C=CCOC(=O)[C@H]1[C@@H]2C(=O)O[C@@H](c3ccccc3)[C@@H](c3ccccc3)N2[C@@H](c2ccc(OCCOC(=O)[C@@H]3C[C@@H]4C(=O)N[C@@H](Cc5ccccc5)C(=O)N4[C@@H]3c3cccc(OCCO)c3)cc2)[C@]12C(=O)Nc1ccccc12 | nt | 15.6 | nt
O=C1CC(c2ccccc2)Oc2ccc(Cl)cc21 (stereo not given) | -6.1 | 1.1 | 115.0*
C[C@H](CO)N1C[C@H](C)[C@H](CN(C)C(=O)Nc2cccc3ccccc23)Oc2c(NC(=O)C3CCOCC3)cccc2C1=O | 0.0 | nt | 11.4
CC(C)NC(=O)Nc1ccc2c(c1)C(=O)N([C@@H](C)CO)C[C@H](C)[C@@H](CN(C)Cc1ccccc1)O2 | -0.5 | nt | 22.9
N#CC1=C(N)C(C#N)=c2s/c(=C/c3cccc(F)c3)c(=O)n2C1c1cccc(F)c1 (stereo not given) | 0.9 | 11.5 | 115.7*
C[C@H]1CN([C@@H](C)CO)C(=O)Cc2cc(NC(=O)CCC(F)(F)F)ccc2O[C@H]1CN(C)C(=O)Nc1ccc(C(F)(F)F)cc1 | 0.5 | -3.4 | -7.9
Cc1ccc(NC(=O)CN(c2cc(Cl)c(Cl)cc2Cl)S(C)(=O)=O)cc1 | 1.4 | 1.8 | 16.1
S=C(NCc1ccco1)Nc1cccnc1 | 0.5 | -3.4 | -12.3
C[C@@H]1CN([C@@H](C)CO)C(=O)c2cccc(NS(=O)(=O)c3ccc(Cl)cc3)c2O[C@H]1CN(C)Cc1ccc(C(=O)Nc2ccccc2N)cc1 | 0.4 | nt | 48.4
COC(=O)Nc1nc2ccc(SC(C)C)cc2[nH]1 | nt | -8.9 | 118.1*
C[C@@H]1CN([C@H](C)CO)C(=O)Cc2cc(NC(=O)Nc3ccc(C(F)(F)F)cc3)ccc2O[C@H]1CN(C)S(=O)(=O)c1ccccc1 | 2.3 | 7.6 | 16.8
CCCCCCCC/C=C\CCCCCCCc1cccc(O)c1C(=O)O | 1.2 | -15.9 | 34.5
O=C(CSc1nc2ccccc2c(=O)n1-c1ccc(Cl)cc1)Nc1ccccc1[N+](=O)[O-] | -2.1 | -0.8 | 31.2
Cc1cccc(OCC(=O)Nc2ccc3oc(-c4cncc(Br)c4)nc3c2)c1C | nt | 4.3 | 31.8
C[C@H]1CN([C@@H](C)CO)C(=O)Cc2cc(N(C)C)ccc2O[C@H]1CN(C)S(C)(=O)=O | -3.7 | 7.5 | 13.8
C[C@@H]1CN([C@H](C)CO)C(=O)Cc2cc(NC(=O)Nc3ccc(C(F)(F)F)cc3)ccc2O[C@H]1CN(C)S(=O)(=O)c1ccc(Cl)cc1 | -5.3 | 3.2 | 117.0*
COc1ccc(NC(=O)Nc2ccc3c(c2)CC(=O)N([C@H](C)CO)C[C@@H](C)[C@@H](CN(C)Cc2ccc(-c4ccccc4)cc2)O3)cc1 | -2.0 | nt | 111.6*
SMILES | PD-1 reverse act | STK33 kin inh | NOMO-1 viab
C[C@@H]1CN([C@H](C)CO)C(=O)c2cc(NS(=O)(=O)c3ccc(Cl)cc3)ccc2O[C@@H]1CN(C)Cc1ccc(Oc2ccccc2)cc1 | -0.1 | nt | 121.7*
COc1ccc(C2C(C(N)=O)=C(C)Nc3nc(SCc4ccccc4Cl)nn32)c(OC)c1 (stereo not given) | 2.1 | -5.0 | -9.7
COc1cc(C(Nc2ccccn2)c2cc(Cl)c3cccnc3c2O)cc(I)c1O (stereo not given) | nt | 0.4 | 25.2
C[C@@H]1CN([C@@H](C)CO)C(=O)Cc2cc(NC(=O)c3ccncc3)ccc2O[C@@H]1CN(C)Cc1ccccc1 | 1.6 | 0.4 | 24.0
CNC[C@@H]1Oc2ccc(NC(=O)Nc3ccc(C(F)(F)F)cc3)cc2CC(=O)N([C@H](C)CO)C[C@@H]1C | 2.0 | -0.9 | 3.4
Cc1nccc(-c2cccc(NC(=O)Nc3ccccc3)c2)n1 | -0.8 | nt | 44.4
C[C@H](CO)N1C[C@H](C)[C@H](CN(C)Cc2ccc(-c3ccccc3)cc2)Oc2ccc(NS(=O)(=O)c3cccs3)cc2C1=O | 0.6 | nt | 21.6
